Measurements as given in PubChem BioAssay (Tox21).
Results filed as inconclusive are left out. Values without a mark were called inactive. Calls of active or inactive are those of the source. The call rests on the fitted dose curve; in most records, active means well fitted curve in the direction sought with a large enough effect in the repeat runs; inconclusive means weak or mixed curves; inactive means no such curve, though single readings can be large; an effect the other way counts as inactive or inconclusive.

Target: Nuclear receptor subfamily 1 group I member 2 (Rattus norvegicus) (UniProt Q9R1A7)
Sequence (Q9R1A7 whole entry, looked up): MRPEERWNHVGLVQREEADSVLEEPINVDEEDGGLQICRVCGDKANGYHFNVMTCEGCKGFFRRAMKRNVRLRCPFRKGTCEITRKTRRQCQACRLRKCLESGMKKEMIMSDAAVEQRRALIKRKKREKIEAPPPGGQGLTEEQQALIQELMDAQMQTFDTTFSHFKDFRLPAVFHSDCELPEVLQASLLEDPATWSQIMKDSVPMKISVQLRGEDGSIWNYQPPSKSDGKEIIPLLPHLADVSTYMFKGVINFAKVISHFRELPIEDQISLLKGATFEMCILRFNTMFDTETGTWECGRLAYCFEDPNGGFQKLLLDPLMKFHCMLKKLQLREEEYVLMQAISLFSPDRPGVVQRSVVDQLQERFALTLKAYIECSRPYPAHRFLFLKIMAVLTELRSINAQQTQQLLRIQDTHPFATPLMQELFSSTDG
Assay: Rat pregnane X receptor (rPXR) activation by small molecules, qHTS assay (AID 1346983); further: nearly all actives have a fitted effect of over 20% in size; further: potency means the concentration at half of the fitted maximal effect
Conditions: rPXR luciferase reporter cells, One-Glo luminescence, 24 h; max activation: stronger effect = higher value
In short: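 Cell-based rPXR luciferase reporter assay, 2,000 cells per well, rested 5hr at 37 C before compound addition in DMSO, then 24 hr at 37 C. One-Glo reagent was added and luminescence read after 30 min at room temperature.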
On the % scale 0 is the no-effect control and ±100 the full control effect.

Structure (SMILES)	max activation	Potency
O=C1c2ccccc2C(=O)c2c1ccc(O)c2O	0.447%	–
NC(=O)c1cc[n+](CC2=C(C(=O)[O-])N3C(=O)[C@@H](NC(=O)Cc4cccs4)[C@H]3SC2)cc1	-2.94%	–
Cc1ccc(NC(=O)c2ccc(CN3CCN(C)CC3)cc2)cc1Nc1nccc(-c2cccnc2)n1	-10.6%	–
CCCc1nc(C)c2c(=O)[nH]c(-c3cc(S(=O)(=O)N4CCN(CC)CC4)ccc3OCC)nn12	–	3.55 µM (active)
Cc1cccc(C)c1NC(=O)CN1CCCC1	-2.58%	–
CC1=CC(=C(c2ccc(N)cc2)c2ccc(N)cc2)C=CC1=N	-21.7%	–

Target: Nuclear receptor subfamily 1 group I member 2 (Homo sapiens) (UniProt O75469)
Assay: CYP3A4 induction through human pregnane X receptor (PXR) by small molecules, qHTS assay (AID 1346984); further: nearly all actives have a fitted effect of over 40% in size; further: potency means the concentration at half of the fitted maximal effect
Conditions: DPX-2 HepG2 PXR, CYP3A4-luciferin luminescence, 24 h; series mostly up to 46.1 µM; activation: at the top concentration
In short: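 Readings come from a luciferase reporter: DPX-2 cells, which are HepG2 cotransfected with PXR and a CYP3A4-promoter construct, were exposed to test compounds for 24 h at 37C before One-Glo detection.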

Structure (SMILES)	Potency	activation
O=C1c2ccccc2C(=O)c2c1ccc(O)c2O	14.1 µM (active)	–
NC(=O)c1cc[n+](CC2=C(C(=O)[O-])N3C(=O)[C@@H](NC(=O)Cc4cccs4)[C@H]3SC2)cc1	–	-1.46% [at 20.6 µM]
Cc1cccc(C)c1NC(=O)CN1CCCC1	–	-7.72%
CC1=CC(=C(c2ccc(N)cc2)c2ccc(N)cc2)C=CC1=N	–	-21.5%

Target: Nuclear receptor subfamily 1 group I member 2 (Homo sapiens) (UniProt O75469)
Assay: Human pregnane X receptor (PXR) activation by small molecules, qHTS assay (AID 1346985); further: nearly all actives have a fitted effect of over 40% in size
Conditions: DPX-2 HepG2 CYP3A4-luciferase, 24 h; series mostly up to 38.3 µM; activation: at the top concentration
In short: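 DPX-2 cells (HepG2 co-transfected with a PXR response element and a CYP3A4-promoter luciferase construct) were seeded at 2,000 per well, rested 5 hr at 37C, then exposed to DMSO-dissolved compounds for 24 hr. Activation was read as luciferase luminescence.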

Structure (SMILES)	activation
O=C1c2ccccc2C(=O)c2c1ccc(O)c2O	10.2%
NC(=O)c1cc[n+](CC2=C(C(=O)[O-])N3C(=O)[C@@H](NC(=O)Cc4cccs4)[C@H]3SC2)cc1	-6.21% [at 17.1 µM]
Cc1cccc(C)c1NC(=O)CN1CCCC1	2.31%
CC1=CC(=C(c2ccc(N)cc2)c2ccc(N)cc2)C=CC1=N	-12.9%
